In PubChem BioAssay (EPA / NIEHS) one finds outcome and AC50 data, which are given here for four molecules.

Holding throughout (settings): mRNA level, 48 h; actives raise or lower the signal
Read-out in assay [1]: JUN Transcription Factor, JUN (gene 3725)
Put plainly: LTEA_HepaRG_JUN: Life Technologies and Expression Analysis (LTEA) Assay for JUN Transcription Factor using HepaRG (AID 2283513). A digest of the protocol:
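Differentiated HepaRG cells were exposed to chemicals for 48 h in serum-free induction medium, 8 concentrations from 100 uM in half-log steps, 0.5% DMSO vehicle, in duplicate. JUN mRNA was quantified by TaqMan qRT-PCR, normalized to ACTB, GAPDH, POLR2A.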

Read-out in assay [2]: Lipase C (LIPC), LIPC (gene 3990)
Put plainly: LTEA_HepaRG_LIPC: Life Technologies and Expression Analysis (LTEA) Assay for Lipase C (LIPC) using HepaRG (AID 2283514). A digest of the protocol: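 Differentiated human HepaRG cells in serum-free induction medium were exposed in duplicate for 48 h to eight concentrations (top 100 uM, half-log steps, 0.5% DMSO). LIPC mRNA was quantified by TaqMan qRT-PCR, normalized to ACTB, GAPDH and POLR2A, with bidirectional fitting versus DMSO.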

Read-out in assay [3]: Lipoprotein lipase (LPL), LPL (gene 4023)
Put plainly: LTEA_HepaRG_LPL: Life Technologies and Expression Analysis (LTEA) Assay for Lipoprotein lipase (LPL) using HepaRG (AID 2283515). A digest of the protocol: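 Differentiated human HepaRG cells in serum-free induction medium were exposed in duplicate for 48 h to eight half-log concentrations (top 100 uM) in 0.5% DMSO. LPL mRNA was quantified by TaqMan qRT-PCR, normalized to ACTB, GAPDH and POLR2A.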

Read-out in assay [4]: MicroRNA 122 (MIR122), gene 406906
Put plainly: LTEA_HepaRG_MIR122: Life Technologies and Expression Analysis (LTEA) Assay for MicroRNA 122 (MIR122) using HepaRG (AID 2283516). Note: the transcript read is the microRNA miR-122. A digest of the protocol: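 Differentiated human HepaRG cells were exposed 48 h in serum-free induction medium to eight half-log concentrations (top 100 uM, 0.5% DMSO). Transcript level was measured by TaqMan qRT-PCR, normalized to ACTB, GAPDH and POLR2A, and fitted bidirectionally versus DMSO.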

Read-out in assay [5]: matrix metalloproteinase-10 (MMP10), MMP10 (gene 4319)
Put plainly: LTEA_HepaRG_MMP10: Life Technologies and Expression Analysis (LTEA) Assay for matrix metalloproteinase-10 (MMP10) using HepaRG (AID 2283517). A digest of the protocol:
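HepaRG, collagen I, ~100,000 cells/well; serum-free induction medium; 48 h exposure, duplicate, 8-pt half-log to 100 uM, 0.5% DMSO. Readout: TaqMan qRT-PCR, normalized to ACTB/GAPDH/POLR2A; bidirectional fit vs DMSO.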

Read-out in a further assay: MYC, MYC (gene 4609)
Put plainly: LTEA_HepaRG_MYC: Life Technologies and Expression Analysis (LTEA) Assay for MYC using HepaRG (AID 2283518). In outline: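 Expression changes were scored by TaqMan qRT-PCR with ACTB, GAPDH and POLR2A normalization. Cultures in serum-free induction medium received duplicate 8-point concentration series, highest 100 uM, for 48 h; DMSO (0.5%) served as baseline.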

Read-out in assay [6]: Paternally Expressed 10 (PEG10), PEG10 (gene 23089)
Put plainly: LTEA_HepaRG_PEG10: Life Technologies and Expression Analysis (LTEA) Assay for Paternally Expressed 10 (PEG10) using HepaRG (AID 2283520). In outline: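 Differentiated HepaRG cells, plated 48 h then switched to serum-free induction medium, were exposed in duplicate for 48 h to eight half-log concentrations topping at 100 uM in 0.5% DMSO. PEG10 mRNA was quantified by TaqMan qRT-PCR, normalised to ACTB, GAPDH and POLR2A.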

Read-out in assay [7]: Protein phosphatase 2A (PPP2R4), PTPA (gene 5524)
Put plainly: LTEA_HepaRG_PPP2R4: Life Technologies and Expression Analysis (LTEA) Assay for Protein phosphatase 2A (PPP2R4) using HepaRG (AID 2283522). In outline: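 Differentiated HepaRG cells in serum-free induction medium were exposed in duplicate for 48 h to eight concentrations, top 100 uM with half-log dilutions, in 0.5% DMSO. PPP2R4 mRNA was quantified by TaqMan qRT-PCR, normalized to ACTB, GAPDH and POLR2A.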

Read-out in assay [8]: Phosphatase and tensin (PTEN), PTEN (gene 5728)
Put plainly: LTEA_HepaRG_PTEN: Life Technologies and Expression Analysis (LTEA) Assay for Phosphatase and tensin (PTEN) using HepaRG (AID 2283523). A digest of the protocol:
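Differentiated human HepaRG cells, plated 48 h then switched to serum-free induction medium, were exposed in duplicate for 48 h to eight half-log concentrations up to 100 uM in 0.5% DMSO. PTEN mRNA measured by TaqMan qRT-PCR, normalized to ACTB/GAPDH/POLR2A, bidirectional fit versus DMSO.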

Read-out in assay [9]: solute carrier (SLC22A1), SLC22A1 (gene 6580)
Put plainly: LTEA_HepaRG_SLC22A1: Life Technologies and Expression Analysis (LTEA) Assay for solute carrier (SLC22A1) using HepaRG (AID 2283524). In outline: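 Human HepaRG cells were plated 48 h, switched to serum-free induction medium, then exposed in duplicate for 48 h to 8-point half-log series from 100 uM in 0.5% DMSO. SLC22A1 mRNA measured by qRT-PCR, normalized to ACTB/GAPDH/POLR2A, fitted bidirectionally versus DMSO.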

Read-out in assay [10]: Pyruvate Dehydrogenase Kinase 4 (PDK4), PDK4 (gene 5166)
Put plainly: LTEA_HepaRG_PDK4: Life Technologies and Expression Analysis (LTEA) Assay for Pyruvate Dehydrogenase Kinase 4 (PDK4) using HepaRG (AID 2283525). A digest of the protocol:
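Differentiated human HepaRG cells, pre-cultured 48 h, were exposed in duplicate for 48 h in serum-free induction medium to eight half-log concentrations up to 100 uM in 0.5% DMSO. PDK4 mRNA was quantified by qRT-PCR, normalized to ACTB, GAPDH and POLR2A, bidirectional fitting versus DMSO.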

Read-out in assay [11]: NAD(P)H dehydrogenase [quinone] 1 (NQO1), NQO1 (gene 1728)
Put plainly: LTEA_HepaRG_NQO1: Life Technologies and Expression Analysis (LTEA) Assay for NAD(P)H dehydrogenase [quinone] 1 (NQO1) using HepaRG (AID 2283526). In outline:
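Differentiated HepaRG cells, plated 48 h and then switched to serum-free induction medium, were exposed in duplicate for 48 h to 8-point half-log concentrations up to 100 uM in 0.5% DMSO. mRNA measured by qRT-PCR, normalized to ACTB, GAPDH, POLR2A; bidirectional fit versus DMSO.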

Read-out in assay [12]: Nuclear factor erythroid 2-related factor 2 (Homo sapiens) (UniProt Q16236)
Put plainly: LTEA_HepaRG_NFE2L2: Life Technologies and Expression Analysis (LTEA) Assay for Nuclear factor erythroid 2-related factor 2 (NFE2L2) Transcription Factor using HepaRG (AID 2283527).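 For outcome: TaqMan qRT-PCR transcript level normalised to ACTB GAPDH and POLR2A housekeeping genes.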 In outline: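 Differentiated human HepaRG cells in serum-free induction medium were exposed for 48 h to eight concentrations (top 100 uM, half-log dilutions, 0.5% DMSO), in duplicate. NFE2L2 mRNA was quantified by TaqMan qRT-PCR, normalized to ACTB, GAPDH and POLR2A, with bidirectional fitting versus DMSO.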

Read-out in assay [13]: succinate dehydrogenase complex iron sulfur subunit B (SDHB), SDHB (gene 6390)
Put plainly: LTEA_HepaRG_SDHB: Life Technologies and Expression Analysis (LTEA) Assay for succinate dehydrogenase complex iron sulfur subunit B (SDHB) using HepaRG (AID 2283528). In outline: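 A human HepaRG culture in serum-free induction medium received test chemicals for 48 h over an eight-point range capped at 100 uM. SDHB expression change was quantified by qRT-PCR.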

Read-out in assay [14]: Signal transducer and activator of transcription 3 (Homo sapiens) (UniProt P40763)
Put plainly: LTEA_HepaRG_STAT3: Life Technologies and Expression Analysis (LTEA) Assay for Signal transducer and activator of transcription (STAT3) using HepaRG (AID 2283529). A digest of the protocol:
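Differentiated human HepaRG cells in serum-free induction medium were exposed in duplicate for 48 h to eight half-log concentrations up to 100 uM in 0.5% DMSO. STAT3 mRNA was quantified by TaqMan qRT-PCR, normalized to ACTB, GAPDH and POLR2A, and fitted bidirectionally against DMSO.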

Read-out in assay [15]: solute carrier (SLCO1B1), SLCO1B1 (gene 10599)
Put plainly: LTEA_HepaRG_SLCO1B1: Life Technologies and Expression Analysis (LTEA) Assay for solute carrier (SLCO1B1) using HepaRG (AID 2283530). A digest of the protocol:
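Human HepaRG cultures treated for 48 h with an eight-concentration half-log series topping at 100 uM; SLCO1B1 measured by qRT-PCR and fitted bidirectionally relative to DMSO.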

Read-out in assay [16]: sulfotransferase 2A1 (SULT2A1), SULT2A1 (gene 6822)
Put plainly: LTEA_HepaRG_SULT2A1: Life Technologies and Expression Analysis (LTEA) Assay for sulfotransferase 2A1 (SULT2A1) using HepaRG (AID 2283531). A digest of the protocol:
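Gene-expression endpoint in a human liver cell line: SULT2A1 mRNA change after 48 h chemical treatment, curves fitted in both directions relative to 0.5% DMSO vehicle. Concentrations spanned eight half-log steps from 100 uM.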

Read-out in assay [17]: Transforming Growth Factor (TGFA), TGFA (gene 7039)
Put plainly: LTEA_HepaRG_TGFA: Life Technologies and Expression Analysis (LTEA) Assay for Transforming Growth Factor (TGFA) using HepaRG (AID 2283532). In outline:
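Differentiated human HepaRG cells, plated 48 h then switched to serum-free induction medium, were exposed in duplicate for 48 h to 8-point half-log series from 100 uM in 0.5% DMSO. TGFA mRNA measured by qRT-PCR, normalized to ACTB/GAPDH/POLR2A, bidirectional fit versus DMSO.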

Read-out in assay [18]: Nuclear factor NF-kappa-B p105 subunit (Homo sapiens) (UniProt P19838)
Put plainly: LTEA_HepaRG_NFKB1: Life Technologies and Expression Analysis (LTEA) Assay for Nuclear Factor Kappa B Subunit 1 (NFKB1) using HepaRG (AID 2283521).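 For outcome: TaqMan qRT-PCR transcript normalised to ACTB GAPDH and POLR2A housekeeping genes.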 A digest of the protocol:
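Human HepaRG cells receive eight half-log concentrations, highest 100 uM, for 48 h. NFKB1 expression is then quantified by qRT-PCR and analysed for up- or down-regulation relative to 0.5% DMSO vehicle.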

Each structure is given as a SMILES string. Activity calls are given as the source filed them. Rule for the calls: active = hit-call score of the fitted dose curve at least 0.9, where 1 is the maximum; inactive = score below 0.9.

Chain of Nuclear factor erythroid 2-related factor 2 (Homo sapiens) (Q16236 whole entry, looked up): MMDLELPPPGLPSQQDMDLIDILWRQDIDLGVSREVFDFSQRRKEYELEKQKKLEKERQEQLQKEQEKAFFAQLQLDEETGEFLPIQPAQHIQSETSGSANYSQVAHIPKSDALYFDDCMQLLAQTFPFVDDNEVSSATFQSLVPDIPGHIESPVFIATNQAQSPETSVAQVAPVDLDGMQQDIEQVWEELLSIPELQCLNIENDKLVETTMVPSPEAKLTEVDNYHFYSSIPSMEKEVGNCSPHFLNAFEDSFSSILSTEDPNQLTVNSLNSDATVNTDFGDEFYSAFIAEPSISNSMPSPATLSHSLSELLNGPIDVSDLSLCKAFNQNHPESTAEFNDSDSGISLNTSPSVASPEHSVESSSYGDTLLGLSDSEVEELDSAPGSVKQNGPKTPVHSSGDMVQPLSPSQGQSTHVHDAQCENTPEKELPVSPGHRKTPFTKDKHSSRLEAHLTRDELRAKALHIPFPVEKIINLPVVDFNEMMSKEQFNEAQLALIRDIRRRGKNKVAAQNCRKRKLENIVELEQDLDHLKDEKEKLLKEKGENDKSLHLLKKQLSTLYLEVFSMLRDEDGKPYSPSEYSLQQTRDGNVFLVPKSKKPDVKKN
Chain of Signal transducer and activator of transcription 3 (Homo sapiens) (P40763 whole entry, looked up): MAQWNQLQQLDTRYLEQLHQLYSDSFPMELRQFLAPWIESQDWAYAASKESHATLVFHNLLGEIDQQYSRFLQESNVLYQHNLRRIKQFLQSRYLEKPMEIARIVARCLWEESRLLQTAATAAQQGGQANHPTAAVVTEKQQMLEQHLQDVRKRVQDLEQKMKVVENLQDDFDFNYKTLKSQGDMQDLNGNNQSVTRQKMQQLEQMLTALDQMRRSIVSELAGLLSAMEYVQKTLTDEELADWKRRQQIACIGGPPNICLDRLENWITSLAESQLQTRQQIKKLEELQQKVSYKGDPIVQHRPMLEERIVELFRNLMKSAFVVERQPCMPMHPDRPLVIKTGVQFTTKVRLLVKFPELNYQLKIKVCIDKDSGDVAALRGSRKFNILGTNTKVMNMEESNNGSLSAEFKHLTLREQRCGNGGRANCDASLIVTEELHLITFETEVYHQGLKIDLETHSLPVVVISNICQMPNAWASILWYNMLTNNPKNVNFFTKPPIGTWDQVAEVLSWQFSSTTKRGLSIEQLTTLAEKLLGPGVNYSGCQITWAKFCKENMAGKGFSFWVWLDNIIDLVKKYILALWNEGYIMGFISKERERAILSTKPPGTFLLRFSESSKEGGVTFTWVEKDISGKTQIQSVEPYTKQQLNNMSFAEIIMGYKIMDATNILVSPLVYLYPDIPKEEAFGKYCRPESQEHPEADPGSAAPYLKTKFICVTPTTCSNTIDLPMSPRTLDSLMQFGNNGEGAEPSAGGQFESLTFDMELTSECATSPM
Chain of Nuclear factor NF-kappa-B p105 subunit (Homo sapiens) (P19838 whole entry, looked up): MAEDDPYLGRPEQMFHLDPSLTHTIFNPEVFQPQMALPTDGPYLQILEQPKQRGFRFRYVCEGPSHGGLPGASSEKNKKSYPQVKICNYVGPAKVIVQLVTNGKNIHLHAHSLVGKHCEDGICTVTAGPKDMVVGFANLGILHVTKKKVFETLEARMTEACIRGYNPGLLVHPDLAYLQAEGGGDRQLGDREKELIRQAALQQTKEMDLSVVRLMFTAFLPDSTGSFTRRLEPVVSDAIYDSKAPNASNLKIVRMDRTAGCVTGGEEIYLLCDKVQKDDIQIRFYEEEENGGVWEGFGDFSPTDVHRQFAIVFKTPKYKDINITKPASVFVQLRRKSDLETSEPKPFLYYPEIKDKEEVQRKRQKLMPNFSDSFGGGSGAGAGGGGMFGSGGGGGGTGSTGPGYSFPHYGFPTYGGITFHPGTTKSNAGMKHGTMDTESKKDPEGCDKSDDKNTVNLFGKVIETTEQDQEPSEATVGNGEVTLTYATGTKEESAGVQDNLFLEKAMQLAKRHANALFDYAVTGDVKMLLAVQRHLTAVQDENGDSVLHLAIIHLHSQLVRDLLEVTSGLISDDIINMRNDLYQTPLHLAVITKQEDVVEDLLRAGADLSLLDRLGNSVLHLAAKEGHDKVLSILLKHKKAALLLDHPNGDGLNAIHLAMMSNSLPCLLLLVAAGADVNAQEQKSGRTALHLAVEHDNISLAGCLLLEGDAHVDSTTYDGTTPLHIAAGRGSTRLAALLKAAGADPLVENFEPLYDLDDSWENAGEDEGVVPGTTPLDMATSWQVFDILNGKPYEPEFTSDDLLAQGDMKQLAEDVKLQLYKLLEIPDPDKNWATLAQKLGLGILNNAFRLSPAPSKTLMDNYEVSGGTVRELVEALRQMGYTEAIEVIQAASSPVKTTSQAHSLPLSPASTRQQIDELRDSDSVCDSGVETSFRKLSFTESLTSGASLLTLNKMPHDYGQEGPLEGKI

As to `CC(=O)OCCC(C)C`, the outcome in assay [1] was “inactive”; in [2], “inactive”; in assay [3], “inactive”; in assay [4], “inactive”; in assay [5], “inactive”; with MYC, MYC (gene 4609) it was “inactive”. The molecule was classed as inactive in assay [6], in [7], in [8], in assay [9], in [10] and in [11]. In addition, the call in assay [12], in assay [13], in assay [14], in [15], in assay [16] and in assay [17] was inactive.

On to `O=C(OC[C@H]1O[C@@H](OC(=O)c2cc(O)c(O)c(OC(=O)c3cc(O)c(O)c(O)c3)c2)[C@H](OC(=O)c2cc(O)c(O)c(OC(=O)c3cc(O)c(O)c(O)c3)c2)[C@@H](OC(=O)c2cc(O)c(O)c(OC(=O)c3cc(O)c(O)c(O)c3)c2)[C@@H]1OC(=O)c1cc(O)c(O)c(OC(=O)c2cc(O)c(O)c(O)c2)c1)c1cc(O)c(O)c(OC(=O)c2cc(O)c(O)c(O)c2)c1`, for which the call in assay [1], in assay [8], in assay [13] and in assay [14] was inactive. Also, the AC50 (usually the concentration at which the activity in the assay is half-maximal) in assay [2] is 8.46 µM (active); in [3], 15.2 µM (active); in [4], 9.05 µM (active); in [5], 9.49 µM (active); in the assay with MYC, MYC (gene 4609), 6.08 µM (active); in [6], 9.75 µM (active). The AC50 in [18] is 8.67 µM (active); in assay [7], 3.88 µM (active); in assay [9] it was 15.2 µM (active); in assay [10], 24.5 µM (active); in assay [11], 5.1 µM (active); in assay [12], 15.2 µM (active). Also, the figures for the concentration at half-maximal activity (AC50) in [15] and in assay [17] were 9.07 µM (active) and 6.41 µM (active), respectively.

Consider `CC(O)CN(CCN(CC(C)O)CC(C)O)CC(C)O` (stereo unspecified), for which the outcome was “inactive” in assay [1]; “inactive” in [2]; “inactive” in assay [3]; “inactive” in assay [4]; “inactive” in assay [5]; “inactive” with MYC, MYC (gene 4609). For the same molecule, the molecule was classed as inactive in [6], in assay [18], in assay [8], in [9], in assay [10] and in assay [11]. Further, the result in [13], in assay [14], in [15] and in assay [17] was inactive. Moreover, the figures for the AC50 in assay [7] and in [12] were 12.5 µM (active) and 12.6 µM (active), respectively.

For the molecule `CCCCCCc1ccc(O)cc1O`, the outcome in assay [1] is “inactive”; in [2], “inactive”; in assay [3], “inactive”; in assay [4], “inactive”; in [5], “inactive”; in the assay with MYC, MYC (gene 4609) it was “inactive”. Further, the molecule was called inactive in assay [6], in assay [7], in [8], in [9], in [11] and in [12]. For the same molecule, the call in assay [13], in assay [14], in assay [15] and in [17] was inactive. In addition, the AC50 in assay [10] is 66.4 µM (active).
